Here are results for 40 molecules from PubChem BioAssay (Tox21).

Inconclusive results are not listed. Active and inactive are the calls of the source. The call rests on the fitted dose curve; in most records, active means well fitted activation curve with a large enough effect in the signal ratio in the repeat runs (not every such curve was filed as active); inconclusive means weak or mixed curves, or effect the other way; inactive means no such curve, though single readings can be large or run the other way; the % refers to the signal ratio.

This experiment deals with Peroxisome proliferator-activated receptor gamma (Homo sapiens) (UniProt P37231). The experiment is described as follows: qHTS assay to identify small molecule agonists of the peroxisome proliferator-activated receptor gamma (PPARg) signaling pathway (AID 743094). Conditions: HEK293H PPARg-UAS-bla, beta-lactamase FRET ratio, 17 h; series mostly up to 57 µM. The source says: U.S. Tox21 Program National Center for Advancing Translational Sciences [NCATS] NIH Chemical Genomics Center [NCGC] U.S. Environmental Protection Agency [EPA] National Institutes of Environmental Health Sciences [NIEHS] National Toxicology Program [NTP] U.S. Food and Drug Administration [FDA] Tox21 Assay Overview: The peroxisome proliferator-activated receptors (PPARs) are lipid-activated transcription factors of the nuclear receptor superfamily with three distinct subtypes namely PPAR alpha, PPAR delta (also called PPAR beta) and PPAR gamma (PPARg). All these subtypes heterodimerize with Retinoid X receptor (RXR) and these heterodimers regulate transcription of various genes. PPAR-gamma receptor (glitazone receptor) is involved in the regulation of glucose and lipid metabolism. To identify the compounds that activate PPAR-gamma signaling, GeneBLAzer PPAR gamma UAS-bla HEK293H cell line (Invitrogen, Carlsbad, CA, USA) containing a beta-lactamase reporter gene under control of the control of an upstream activator sequence (UAS) stably integrated into HEK293H cells was used to screen Tox21 compound library.
Chain of Peroxisome proliferator-activated receptor gamma (Homo sapiens) (P37231 whole entry, looked up): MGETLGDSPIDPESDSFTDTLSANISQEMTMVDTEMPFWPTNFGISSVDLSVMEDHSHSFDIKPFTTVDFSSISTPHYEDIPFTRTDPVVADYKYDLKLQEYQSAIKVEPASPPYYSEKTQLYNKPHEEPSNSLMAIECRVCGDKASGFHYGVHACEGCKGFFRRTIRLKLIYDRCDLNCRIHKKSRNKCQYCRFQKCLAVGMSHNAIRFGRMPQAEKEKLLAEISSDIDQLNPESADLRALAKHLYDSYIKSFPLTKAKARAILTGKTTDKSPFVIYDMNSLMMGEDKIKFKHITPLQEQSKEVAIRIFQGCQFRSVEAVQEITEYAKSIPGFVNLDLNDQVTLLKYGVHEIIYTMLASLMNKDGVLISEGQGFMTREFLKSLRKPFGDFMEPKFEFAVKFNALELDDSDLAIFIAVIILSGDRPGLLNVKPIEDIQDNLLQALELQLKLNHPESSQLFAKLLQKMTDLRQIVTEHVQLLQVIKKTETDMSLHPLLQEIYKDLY
Tox21 Assay Protocol Summary: PPARg-bla cells were dispensed at 3000 cells/6uL/well in 1536-well black wall/clear bottom plates using a Multidrop Combi (Thermo Fisher Scientific, Waltham, MA) dispenser. After the assay plates were incubated at 37C and 5% CO2 for 5 h, 23 nL of compounds dissolved in DMSO, positive controls or DMSO only was transferred to the assay plate by a Pintool station (Kalypsys, San Diego, CA). The assay plates were incubated at 37C for 17 h. After 1 uL of LiveBLAzerTM B/G FRET substrate was added using a Bioraptr Flying Reagent Dispenser (FRD) workstation (Beckman Coulter, Indianapolis, IN, USA), the plates were incubated at room temperature for 1 h, and fluorescence intensity was measured by an Envision plate reader (PerkinElmer, Shelton, CT).
In general terms: qHTS replaces the single test concentration by a dilution series.
`CC(C)(O)C(Cl)(Cl)Cl`: the result was inactive.
On to `CCC(=O)OC1(c2ccccc2)CCN(C)CC1`, for which the outcome was inactive.
For `CCN(CCO)CCO`, the result was inactive.
Then `CCOC(=O)CC(SP(=S)(OC)OC)C(=O)OCC` (stereo not given), with “inactive”; and `CN(CCO)CCO`, with “inactive”; and `CCN(CC)CCOC(=O)C(O)(c1ccccc1)c1ccccc1`, with “inactive”.
With `CS(=O)(=O)Cl` the entry was “inactive”.
Then `Cl/C=C/CCl`, with “inactive”.
For the molecule `C=CC1(C)OC(=O)N(c2cc(Cl)cc(Cl)c2)C1=O` (stereo not given), the result was inactive.
Turning to `CNC(=O)Oc1ccccc1C(C)C`, the result was inactive.
Then `[O-][Br+2]([O-])O`, with “inactive”; and `CCC(C(N)=O)N1CCCC1=O` (stereo not given), with “inactive”; and `CC(C)(C)C(=O)Cl`, with “inactive”.
Take `C[C@@H](N)[C@@H](O)c1ccccc1`: the outcome was inactive.
Then `OP(O)c1ccccc1`, with “inactive”; and `Oc1ccc(Cc2ccc(O)cc2)cc1`, with “inactive”.
Then `CCOP(=S)(OCC)SCCl`, with “inactive”; and `COc1ccccc1OC`, with “inactive”; and `O=c1[nH]oc2c1CCNC2`, with “inactive”.
Consider `ClC(Cl)(Cl)Cl`, for which the result was inactive.
Then `O=C(Cl)c1ccccc1`, with “inactive”; and `CCCCCCCCBr`, with “inactive”; and `O=C(O)C(Br)(Br)Br`, with “inactive”.
Consider `CN(C)C(=O)Oc1cc(OC(=O)N(C)C)cc(C(O)CNC(C)(C)C)c1` (stereo not given), for which the result was inactive.
With `COc1cc(CCN)cc(OC)c1OC` the entry was “inactive”; with `CCCCCCCCSC(=O)Oc1cc(Cl)nnc1-c1ccccc1`, “inactive”; with `ClC1=C(Cl)C2(Cl)C(CBr)CC1(Cl)C2(Cl)Cl` (stereo not given), “inactive”.
Then `O=C1C2CC=CCC2C(=O)N1SC(Cl)(Cl)Cl` (stereo not given), with “inactive”; and `CCNP(=S)(OC)O/C(C)=C/C(=O)OC(C)C` (stereo not given), with “inactive”.
For the molecule `Cc1ccc2cc(C)ccc2c1`, the result was inactive.
Turning to `CCOC(=O)N(C)N=O`, the outcome was inactive.
With `O=C(O)c1c(Cl)ccc2cc(Cl)cnc12` the entry was “inactive”.
Then `Cc1ccc(Cl)c(O)c1`, with “inactive”; and `C#CCOC(=O)/C=C(C)/C=C/CC(C)CCCC(C)C` (stereo not given), with “inactive”; and `CCCN1CCC[C@@H]2Cc3nc(N)ncc3C[C@H]21`, with “inactive”.
For the molecule `CCSC(=O)Cl`, the outcome was inactive.
As for `NCCOS(=O)(=O)O`, the result was inactive.
Take `CC(C)NCC(O)c1ccc([N+](=O)[O-])cc1` (stereo not given): the result was inactive.
For the molecule `COc1cccc(C=O)c1`, the outcome was inactive.
For the molecule `CC1=C2[C@H]3OC(=O)[C@@H](C)[C@@H]3CC[C@@]2(C)C=CC1=O`, the outcome was inactive.
